Pf growth 96h: P. falciparum growth inhibition at 96 hours | AID 504834 | 320,000 tested, 6.9% active | Potency, µM (top dose mostly 28.7 µM), inactives show top-dose activity change, negative = inhibition, hits mostly inhibitors | P. falciparum luciferase reporter growth, 96 h; active = well fitted inhibition curve with a large enough effect; inconclusive = small, poorly fitted or top-dose-only effect, or another doubt; inactive = no such curve, though single readings can be large or run the other way; note: % is set by controls: 0 for no effect and ±100 for the full control effect
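Plates of compound plus infected erythrocytes (2% hematocrit, 0.05% parasitemia final) incubate 96 hours, 37 C, 5% CO2. Detection reagent added; reduced luminescence from the parasites' luciferase reporter flags inhibition.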
SARS PLpro yeast: SARS-CoV PLP inhibition in yeast | S. cerevisiae expressing SARS-CoV PLpro, growth rescue | Potency, µM (top dose mostly 32.9 µM), inactives show at the top dose activity, positive = growth rescue, most hits filed as activators | 330,000 tested, 0.19% active; note: 0% is about no effect; nearly all actives have a fitted effect of over 55% in size
Pf growth 48h: inhibits P. falciparum growth in the first generation, 48 h; P. falciparum luciferase growth in erythrocytes, 48 h; Potency, µM (series often up to 28.7 µM), for the others: at the highest dose activity change, negative = inhibition, hits mostly inhibitors; 310,000 tested, 5.9% active; active = well fitted inhibition curve with a large enough effect; inconclusive = small, poorly fitted or top-dose-only effect, or another doubt; inactive = no such curve, though single readings can be large or run the other way; note: % is set by controls: 0 for no effect and ±100 for the full control effect
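Luciferase-expressing P. falciparum in infected erythrocytes (2% hematocrit, 0.1% parasitemia final) in RPMI 1640/0.5% Albumax were exposed to compound for 48 hours at 37 C, 5% CO2; growth read as luminescence.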
NS1 inh: influenza NS1 inhibition; Potency, µM (highest dose often 46.1 µM), for the others: at the highest dose activity, positive = more growth; 270,000 tested, 0.4% active; AID 2326; note: actives are rising curves; nearly all actives have a fitted effect of over 50% in size
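Compounds were scored for reversing the slow growth caused by influenza A NS1 in S. cerevisiae, measured by optical density at 600 nm. Assay medium contained 2% galactose at pH 6.0; NS1-free yeast of the same strain were the positive control.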
Starred values were filed as active, the others as inactive; ? = inconclusive; nt = not tested or not shown; [ ] = another dose, or the depositor's remark. Sampled rows, rich in hits. Any-hit rate of the full collection: about 10%. Unless noted, calls come from the whole dose curve. Potency is the fitted concentration of half-maximal effect.

SMILES | Pf growth 96h | SARS PLpro yeast | Pf growth 48h | NS1 inh
CN1CCN(c2ccc(C=O)cc2)CC1 | nt | 1% | -1% | 0%
CC(CC(=O)N1CCN(S(=O)(=O)c2ccc([N+](=O)[O-])cc2)CC1)c1ccccc1 (configuration not stated) | ? | -3% | 6% | nt
Cn1cc(CCC(=O)NCCCc2ccccc2)c2ccccc21 | 31% | -1% | 56% | -12%
CCc1ccccc1NC(=O)c1ccc(-n2c(C)ccc2C)cc1 | 15µM* | -3% | ? | 9%
Cc1cccnc1CCNCc1c(C(=O)N2C[C@@H](C)O[C@@H](C)C2)nc2ccc(Cl)cn12 | -5% | 0% | 10µM* | 5%
COc1ccc(N2C(=O)CC(NCCNc3ccc([N+](=O)[O-])cn3)C2=O)cc1 (configuration not stated) | 107% | -12% | -6% | 7%
CCN(CC)CCCNC(=O)c1[nH]c2ccccc2c1Sc1ccc(Cl)cc1 | 13µM* | -1% | 13µM* | 2%
Oc1ccccc1-c1nc(NCC2CCCO2)c2ccccc2n1 (configuration not stated) | 10µM* | -26% | ? | -104%
CCOC(=O)c1cn(CC)c2ccc(S(=O)(=O)N3CC(C)CC(C)C3)cc2c1=O (configuration not stated) | 69% | 5% | 2% | 1%
COc1cc(-c2cc(=O)c3c(O)c(OC)c(OC)c(O)c3o2)ccc1O | 93% | 1% | 1% | 2%
CC(C(=O)Nc1ccccc1-c1ccccc1)N1CCN(S(=O)(=O)c2ccccc2)CC1 (configuration not stated) | 9.3µM* | 5% | 6.6µM* | -17%
COC(=O)C1=C(c2c(C)noc2C)C[C@@H]2CC[C@H]1N2C(=O)N1CCc2cc(OC)c(OC)cc2C1 | ? | 1% | 15µM* | nt
COc1ccc(-n2c(SCC3OCCO3)nc3c(sc(=S)n3-c3ccccc3)c2=O)cc1OC | -56% | -1% | -19% | nt
COc1cccc(-c2ccc(SCC(=O)NC3CCCC3)nn2)c1 | ? | -10% | -6% | 2%
COC(=O)[C@@]12CCCCN1[C@H](c1ccc(-c3ccc(Cl)c(Cl)c3)c(OC)c1)[C@H]1C(=O)N(C)C(=O)[C@H]12 | nt | -1% | nt | nt
COc1ccccc1C(c1nnnn1CCc1ccccc1)N1CCN(c2ccccc2)CC1 (configuration not stated) | ? | 5% | -3% | -11%
CCC(=O)OCN1C(=O)C=CC1=O | nt | nt | nt | -18%
Cc1ccc(-n2cc(CN3CCN(C(=O)c4ncn[nH]4)CC3)c(-c3ccc(F)cc3)n2)cc1 | 15µM* | 0% | 12µM* | 1%
COc1ccc(NC(=O)c2ccc(NC(=O)CSc3nc(N)cc(=O)[nH]3)cc2)cc1 | 14% | -3% | -12% | nt
CCCCCCN1C=CC(=C/C=C(\C#N)C(=O)OCC)C=C1 | 13µM* | -2% | 10µM* | 11%
CN(C)S(=O)(=O)c1ccc(C(=O)NCCN2C(=O)S/C(=C\c3cccnc3)C2=O)cc1 | ? | -1% | ? | 3%
O=C(Nc1ccccc1-c1ccccc1)c1ccccc1 | ? | -2% | 2% | -28%
COc1ccc(-c2[nH]c(-c3ccc(F)cc3)nc2SCC(=O)NC2CCCC2)cc1 | ? | -2% | -23% | 14%
COc1ccc([C@@H]2[C@@H]3C(=O)N(C(C)(C)C)C(=O)[C@@H]3[C@]3(Cc4ccccc4)C(=O)N(c4ccc(C(F)(F)F)cc4)C(=O)N23)cc1 | 5.9µM* | -4% | ? | 27%
CC(=O)c1ccc(N2CCN(C(=O)CCCn3c(=S)[nH]c4cc5c(cc4c3=O)OCO5)CC2)cc1 | 22% | -7% | 12µM* | ?
SMILES | Pf growth 96h | SARS PLpro yeast | Pf growth 48h | NS1 inh
COc1cccc2c1C(=O)c1c(O)c3c(c(O)c1C2=O)C[C@@](O)(C(=O)CO)C[C@@H]3O[C@H]1C[C@H](N)[C@H](O)[C@H](C)O1 | 0.093µM* | nt | 0.15µM* | ?
O=C(O)C[O][Sb][O]CC(=O)O | nt | nt | nt | 3%
COc1cccc(NC(=O)Nc2ccc(Br)cn2)c1 | 144% | 0% | 103% | -3%
CSc1nc(N)nc2c1ncn2CC(=O)NCCNc1ccc([N+](=O)[O-])cn1 | nt | 7% | nt | nt
CC(=O)Nc1ccc(OCC(=O)c2cc(C)ccc2C)cc1 | 9.3µM* | 3% | nt | -19%
COc1cccc(/C=N/NC(=O)c2ccccc2N(Cc2ccccc2)S(=O)(=O)c2ccccc2)c1OC | 12µM* | 3% | ? | ?
CS(=O)(=O)N(CC(=O)N1CCOCC1)Cc1ccc(Cl)cc1 | 7.4µM* | 1% | -2% | -15%
CC12CCC(=O)N1C(C(=O)Nc1ccccc1N1CCOCC1)CS2 (configuration not stated) | -2% | -4% | 0% | 7%
COc1ccc2c(c1)C(=O)N1[C@H]3c4cc(OC)ccc4OC[C@@H]3[C@H](c3ccccc3)[C@]1(C)C(=O)N2 | ? | -2% | 13µM* | nt
O=C1C(=O)N(CCCc2ccccc2)c2ccccc21 | 10µM* | -12% | ? | 1%
CCc1nc(Nc2ccncc2)c2oc3ccccc3c2n1 | nt | -2% | 13µM* | -13%
CCNc1nc(NCC)nc(N/N=C/c2ccc(N(C)C)cc2)n1 | ? | 0% | 13µM* | nt
O=[N+]([O-])c1cccc(-c2nnc3ccccn23)c1 | ? | -1% | 46% | -32%
O=C(CCn1nnc2ccccc21)Nc1nnc(COc2ccc(F)cc2)s1 | 9.3µM* | 8% | -4% | 13%
Cc1cn([C@H](C(=O)NCCCCCCCCCCC(=O)N2CCN(C(=O)OC(C)(C)C)CC2)[C@@H](C)O)nn1 | 9.3µM* | 2% | 10µM* | nt
Fc1ccccc1NC(=S)NN(Cc1ccccc1)c1ccccc1 | nt | 8% | -26% | -10%
CCOC(=O)N1CCN(c2c(NCCN3CCN(Cc4ccccc4)CC3)c(=O)c2=O)CC1 | 5% | -5% | nt | -3%
O=C(CN1CCOCC1)Nc1cccc(C(=O)Nc2cccc(C(F)(F)F)c2)c1 | 0% | 1% | ? | 2%
CN1CCN(c2ccccc2NC(=O)COc2ccc(Br)cc2)CC1 | 1.9µM* | -6% | nt | -4%
CC[N+](C)(CC)CCCCOc1ccc2c(c1)C(=O)c1cc(OCCCC[N+](C)(CC)CC)ccc1-2 | ? | 0% | ? | -1%
O=C(Nc1ccccc1-c1ccccc1)C(c1ccccc1)c1ccccc1 | 1.7µM* | 5% | ? | 5%
CCCC(C(=O)NC1CCCC1)N(Cc1ccc(F)cc1)C(=O)c1snc(C(N)=O)c1N (configuration not stated) | ? | 7% | ? | 0%
O=C(Nc1cc(S(=O)(=O)N2CCCCCC2)ccc1OCC(F)(F)F)C1CCC1 | -16% | 16% | -19% | 5%
Cc1nc(/C(N)=N/OC(=O)c2c(-c3ccccc3Cl)noc2C)cs1 | 10µM* | -18% | ? | -3%
COC(=O)C1=C(c2ccc(OC(F)(F)F)cc2)C[C@@H]2CC[C@H]1N2C(=O)NC1CC1 | 5.9µM* | 0% | ? | nt
COc1cccc(-n2cc(CNCc3c(C(=O)N(C)C)nc4ccc(Cl)cn34)cn2)c1 | ? | 1% | 8.3µM* | -1%

Screening data: PubChem, National Center for Advancing Translational Sciences (NCATS)
